This note sets out measurements from PubChem BioAssay (NCI).

Among the test systems are SR leukemia; RPMI-8226 leukemia; OVCAR-8 ovarian; OVCAR-5 ovarian; OVCAR-4 ovarian; SK-OV-3 ovarian; IGROV1 ovarian; OVCAR-3 ovarian; HS 578T breast; NCI/ADR-RES ovarian.
Assay in all cases: NCI-60 one-dose screen, 48 h (100 = growth as untreated, 0 = no growth, -100 = all killed)
Conditions in all cases: 10 µM unless noted

Each structure is given as a SMILES string. This is part of a sample that, as a whole, favours compounds with a hit. Of some 83,000 tested, about 20% had one in any assay.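 Results are percent growth after 48 hours of single-concentration exposure. 100 means growth as in untreated cells, lower positive values show inhibition; negative values down to -100 show cell death.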 A number with no mark means an inactive call. Calls of active or inactive are those of the source. The calls were made as follows: active = growth percent below 10; inactive = the rest.

Regarding `Nc1cc(C(=O)NC[C@H]2CN(c3ccc(N4CCC(C(=O)O)CC4)cc3)C(=O)O2)ccc1Cl`, the growth is 95.4% with SR leukemia; 100% with RPMI-8226 leukemia; 103% in the experiment on OVCAR-8 ovarian; 96.1% with OVCAR-5 ovarian; 107% with OVCAR-4 ovarian; 113% with SK-OV-3 ovarian. For the same molecule, the growth is 103% in the experiment with IGROV1 ovarian, 114% with OVCAR-3 ovarian, 107% in the experiment on HS 578T breast and 103% with NCI/ADR-RES ovarian.

As for `CCN1C(=O)N(CC)C2C1NN=c1s/c(=C\c3ccccc3F)c(=O)n12` (stereo not given), the growth was 8.64% (active) in the experiment with SR leukemia; 21.4% with RPMI-8226 leukemia; -1.12% (active) with OVCAR-8 ovarian; 27.5% with OVCAR-5 ovarian; 41.4% in the experiment on OVCAR-4 ovarian; 32.6% with SK-OV-3 ovarian. Also, the growth in the experiment with IGROV1 ovarian was 15.2%; with OVCAR-3 ovarian it was 0.255% (active); with HS 578T breast, 13.2%; in the experiment with NCI/ADR-RES ovarian, 6.01% (active).

Turning to `CCCCC1=C(P(=O)(O)O)N[C@H](C(=O)O)CS1`, the growth in the experiment on SR leukemia was 96.4%; in the experiment on RPMI-8226 leukemia, 99.7%; with OVCAR-8 ovarian, 95.5%; with OVCAR-5 ovarian, 94.4%; in the experiment with OVCAR-4 ovarian it was 91.3%; in the experiment with SK-OV-3 ovarian it was 80.7%. The growth in the experiment with IGROV1 ovarian is 94.3%; with OVCAR-3 ovarian it was 106%; in the experiment on HS 578T breast it was 109%; in the experiment on NCI/ADR-RES ovarian it was 108%.

Turning to `Cc1cc(=O)n(C(=O)Nc2ccccc2Cl)c2cc(O)ccc12`, the growth with SR leukemia was 112%; with RPMI-8226 leukemia, 97.8%; in the experiment with OVCAR-8 ovarian, 95.5%; in the experiment on OVCAR-5 ovarian, 102%; in the experiment with OVCAR-4 ovarian, 107%; in the experiment with SK-OV-3 ovarian, 95%. For the same molecule, the growth with IGROV1 ovarian is 104%; in the experiment on OVCAR-3 ovarian, 106%; in the experiment with HS 578T breast, 98.7%; in the experiment with NCI/ADR-RES ovarian it was 99.9%.

As for `Nc1nc2ccccc2c2c1S(=O)(=O)c1ccc(Cl)cc1C2=O`, the growth was 3.3% (active) in the experiment on SR leukemia; -15.1% (active) in the experiment on RPMI-8226 leukemia; 8.43% (active) in the experiment with OVCAR-8 ovarian; 13.9% in the experiment with OVCAR-5 ovarian; 7.52% (active) in the experiment on OVCAR-4 ovarian; 58.6% with SK-OV-3 ovarian. The growth is 27.6% with IGROV1 ovarian, -12.5% (active) with OVCAR-3 ovarian, 6.88% (active) in the experiment on HS 578T breast and 24.8% in the experiment with NCI/ADR-RES ovarian.

Turning to `N#CC(C#N)N=Nc1ccc(Br)cc1`, the growth in the experiment with SR leukemia was -15.2% (active); in the experiment with RPMI-8226 leukemia, 11.5%; in the experiment with OVCAR-8 ovarian, 28%; in the experiment on OVCAR-5 ovarian, 68.3%; in the experiment on OVCAR-4 ovarian, 17.7%; with SK-OV-3 ovarian, 60.3%. Besides, the growth in the experiment with IGROV1 ovarian was 49.1%; in the experiment on OVCAR-3 ovarian, 17.7%; in the experiment with HS 578T breast, 87.1%; in the experiment with NCI/ADR-RES ovarian, 60.9%.

As for `COc1ccc(\C=N/N=C(N)/C(N)=N\N=C/c2ccc(OC)cc2)cc1`, the growth with SR leukemia is 46.9%; with RPMI-8226 leukemia, 79.2%; with OVCAR-8 ovarian, 117%; in the experiment on OVCAR-5 ovarian, 107%; in the experiment with OVCAR-4 ovarian, 117%; in the experiment on SK-OV-3 ovarian, 96.1%. Also, the growth is 122% in the experiment with IGROV1 ovarian, 108% in the experiment with OVCAR-3 ovarian, 87.3% in the experiment with HS 578T breast and 107% in the experiment with NCI/ADR-RES ovarian.

Consider `COC1=CC(c2ccc[nH]2)=N/C1=C\c1[nH]c(C)c(CC(=O)OCc2ccccc2)c1CCC(=O)OCc1ccccc1`, for which the growth in the experiment with SR leukemia was -36.2% (active); in the experiment on RPMI-8226 leukemia it was -50.8% (active); in the experiment on OVCAR-8 ovarian, -18.9% (active); in the experiment on OVCAR-5 ovarian, -17.1% (active); in the experiment with OVCAR-4 ovarian, 13.6%; in the experiment on SK-OV-3 ovarian, -13.6% (active). Further, the growth with IGROV1 ovarian was 12.6%; in the experiment with OVCAR-3 ovarian, -86.8% (active); in the experiment on HS 578T breast, -18.9% (active); in the experiment with NCI/ADR-RES ovarian, -26.4% (active).

In the case of `Clc1cccc(Nc2ncnc3ccc(-c4cnc5[nH]ccc5c4)cc23)c1`, the growth with SR leukemia is 60%; in the experiment on RPMI-8226 leukemia it was 60%; in the experiment with OVCAR-8 ovarian, 68.2%; in the experiment on OVCAR-5 ovarian it was 78.7%; with OVCAR-4 ovarian it was 85%; in the experiment on SK-OV-3 ovarian, 71.1%. The growth was 25.1% in the experiment on IGROV1 ovarian, 64.6% with OVCAR-3 ovarian, 81.4% in the experiment on HS 578T breast and 77% with NCI/ADR-RES ovarian.

Take `O=C1/C(=C/c2ccccc2O)CC/C1=C\c1ccccc1O`: the growth in the experiment on SR leukemia is 8.12% (active); in the experiment with RPMI-8226 leukemia, -6.74% (active); in the experiment on OVCAR-8 ovarian, 68.9%; in the experiment with OVCAR-5 ovarian, 126%; with OVCAR-4 ovarian, 63.4%; with SK-OV-3 ovarian, 102%. In addition, the growth with IGROV1 ovarian is 32.1%; in the experiment on OVCAR-3 ovarian it was 30.9%; with HS 578T breast, 70.7%; in the experiment on NCI/ADR-RES ovarian it was 72.7%.

Turning to `CCNCCNc1cc(C2CCCCC2)c(C#N)c2nc3ccccc3n12`, the growth in the experiment with SR leukemia is -10.4% (active); in the experiment on RPMI-8226 leukemia it was -13.9% (active); in the experiment with OVCAR-8 ovarian, 26.2%; in the experiment on OVCAR-5 ovarian, 18.2%; in the experiment on OVCAR-4 ovarian, 28.3%; in the experiment with SK-OV-3 ovarian, 28.2%. The growth was 7.32% (active) in the experiment with IGROV1 ovarian, -67.9% (active) with OVCAR-3 ovarian, -5.65% (active) with HS 578T breast and 35.5% in the experiment on NCI/ADR-RES ovarian.

`COc1cc(/C=C2/C=C(c3ccccc3)N(CCc3ccc(S(N)(=O)=O)cc3)C2=O)cc(OC)c1OC`: the growth in the experiment on SR leukemia is 82.4%; with RPMI-8226 leukemia it was 66.8%; in the experiment with OVCAR-8 ovarian it was 91.6%; with OVCAR-5 ovarian, 118%; in the experiment on OVCAR-4 ovarian, 101%; in the experiment on SK-OV-3 ovarian, 103%. Besides, the growth is 101% in the experiment with IGROV1 ovarian, 110% with OVCAR-3 ovarian, 98.2% in the experiment on HS 578T breast and 99.6% in the experiment on NCI/ADR-RES ovarian.
